Bioassay records deposited in PubChem by several laboratories.
Sampled rows, rich in hits. Any-hit rate of the full collection: about 1.2%.
NOD2 RIPK2 PPI: blocks binding of human NOD2 to RIPK2 | CHO BLA complementation NOD2-RIPK2, CCF4 ratio | inhibition, % at 4.98 µM | 360,000 compounds, 0.38% hits | AID 624267; in the data active means inhibition above about 21%;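 further: 0% = vehicle only and 100% = reference blocker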
Target sequence (O43353 whole entry, looked up): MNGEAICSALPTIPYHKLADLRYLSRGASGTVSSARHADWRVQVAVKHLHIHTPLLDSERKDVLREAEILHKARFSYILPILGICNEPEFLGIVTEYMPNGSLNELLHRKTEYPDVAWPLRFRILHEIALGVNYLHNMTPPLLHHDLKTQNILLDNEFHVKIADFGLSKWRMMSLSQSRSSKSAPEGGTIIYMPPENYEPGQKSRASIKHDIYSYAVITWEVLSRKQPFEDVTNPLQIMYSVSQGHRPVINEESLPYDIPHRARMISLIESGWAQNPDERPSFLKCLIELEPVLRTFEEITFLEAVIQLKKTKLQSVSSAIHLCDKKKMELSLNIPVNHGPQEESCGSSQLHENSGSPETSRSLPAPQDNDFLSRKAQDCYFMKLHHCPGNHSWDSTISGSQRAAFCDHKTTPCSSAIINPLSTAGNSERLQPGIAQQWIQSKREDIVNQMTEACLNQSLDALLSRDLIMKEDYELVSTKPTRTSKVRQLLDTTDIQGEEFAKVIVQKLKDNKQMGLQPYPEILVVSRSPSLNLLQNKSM
NPR2 activator: GC-B (human) receptor activation; activation, % at 10 µM; AID 1920062; P20594; HEK293-GC-B cells, CNP EC30, cGMP TR-FRET; 0% at EC30 CNP, 100% saturating CNP; 370,000 compounds, 0.11% hits;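 active means activation at 10 µM reaching about 35% in either raw or pattern-adjusted values, limit read from the data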
TLR4 MyD88 comp: inhibitors of human TLR4-MyD88 binding; O00206+Q99836; HeLa CL3-4 TLR4/MyD88 BLA complementation, FRET ratio; inhibition, % at 8.4 µM; 200,000 compounds, 0.18% hits; AID 861; in the data active means inhibition above about 25%;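 further: 0% = vehicle and 100% = reference inhibitor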
GC-A act: GC-A (human) enzyme activation; P16066; HEK293 GC-A cells, cGMP TR-FRET, EC30 ANP; 0% at EC30 ANP, 100% saturating ANP; activation, % at 10 µM; 370,000 compounds, 0.14% hits; AID 1671463; in the data active means activation above about 40%
Neddylation inh: cullin neddylation inhibition. TR-FRET cullin neddylation, biochemical. inhibition, % at 25 µM. 360,000 compounds, 0.58% hits. AID 651699; in the data active means inhibition above about 36%
TLR9-MyD88 inh: inhibitors of human TLR9-MyD88 binding. CHO BLA complementation TLR9-MyD88, CCF4 FRET ratio. Q9NR96+Q99836. inhibition, % at 4.98 µM. 340,000 compounds, 0.21% hits;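 active means inhibition above the mean over all tested compounds plus 3 SD, cut at about 21% in these data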;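 further: 0% = DMSO only wells and 100% = clavulanate BLA inhibitor control wells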
Neddyl inh conf: cullin neddylation inhibition, confirmation | shares compounds with Neddylation inh | TR-FRET cullin neddylation biochemical assay | calls only at 25 µM | 1,800 compounds, 13% hits | AID 652217; in the data active means inhibition above about 40%;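 further: neddylation substrate is the cullin 1 ring ligase complex with SKP2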
Numbers without * were called inactive; i = inactive; · = no result shown; + = active, no number.

SMILES | NOD2 RIPK2 PPI | NPR2 activator | TLR4 MyD88 comp | GC-A act | Neddylation inh | TLR9-MyD88 inh | Neddyl inh conf
COc1cc2c(cc1NC(=O)/C=C/c1cc(OC)c(OC)c(OC)c1)oc1ccccc12 | -16 | 5 | -2 | -2 | 46* | 10 | i
CCCOC(=O)C1=C(C)N(C)C(=O)NC1c1cc2c(cc1[N+](=O)[O-])OCO2 (configuration not stated) | -9 | -7 | -5 | -10 | 43* | -3 | i
CCc1ccc(Nc2nnc(SC(C)C(=O)NC3CC3)s2)cc1 (configuration not stated) | -3 | -5 | · | 5 | 10 | -5 | ·
Cc1ccccc1-c1ccc2c(c1)[C@@H]1C[C@H]3[C@@H](CN1CC2)[C@H](C)ON3C | · | 4 | · | -3 | · | · | ·
CCOc1cc(/C=C/C(=O)Nc2ccc(C(=O)NCCN(CC)CC)cc2)ccc1OCC(C)C | -2 | -7 | -19 | -18 | 54* | 4 | +
Nc1ccc(C(=O)N/N=C/c2cn(Cc3ccc(F)cc3)c3ccccc23)cc1 | -9 | -1 | · | -5 | 35 | -2 | ·
O=C(CN1CCN(c2nc(-c3ccccc3)cs2)CC1)Nc1ccc(Cl)c(Cl)c1 | · | -2 | · | 2 | · | · | ·
Cc1ccc(C(=O)N/N=C/c2ccc(N3CCOCC3)cc2)c(C)c1 | 0 | 2 | 4 | 4 | 41* | 7 | i
CN(C(=O)CSc1nnc(CNC(=O)c2ccccc2)o1)c1ccccc1 | 0 | 0 | · | 3 | 4 | 3 | ·
CCOC(=O)C1CCN(c2cc3c(cc2NC(=O)c2ccccc2OCC)n(C)c(=O)n3C)CC1 | -2 | 7 | · | 5 | 46* | -4 | i
O=C(NCCN1CCN(c2ccccc2)CC1)c1cccn2c(=O)c3ccccc3nc12 | 2 | -1 | -11 | 10 | 31 | -17 | ·
COc1cccc([C@@H]2CC=C(C(=O)O)[C@H](c3ccc(F)cc3)N2S(=O)(=O)c2ccc(C)cc2)c1 | -2 | -3 | · | 0 | 38* | 2 | i
Cc1oc(C(C)(C)C)cc1-c1cc(NC(=O)c2ccc([N+](=O)[O-])cc2)n[nH]1 | 7 | 57* | · | 44* | -6 | -1 | ·
C[C@H]1[C@@H]2C[C@@]3(O[C@H](c4ccccn4)N=C3C[C@@H]1c1ccccc1)N(Cc1ccncc1)C2=O | · | 6 | · | 1 | · | · | ·
CNc1c(NS(=O)(=O)c2ccc(C(C)(C)C)cc2)c(=O)oc2ccccc12 | -9 | 6 | · | 1 | 42* | 3 | i
Cn1c2ccc(F)cc2c2ncn(CCCN(CCO)CCO)c(=O)c21 | 3 | -5 | -2 | 6 | 38* | -1 | i
COC(=O)c1c[nH]c(=O)c2ccccc12 | 2 | 1 | 4 | 2 | 33 | -2 | ·
COc1ccc(-c2cc(C(=O)N(C)CCc3ccc(OC)c(OC)c3)c3ccccc3n2)cc1 | 3 | 10 | · | 8 | 46* | -1 | i
COc1ccc(CNC2CCC23CCCCC3)cc1OC (configuration not stated) | · | -1 | · | -4 | · | · | ·
O=C(O)c1ccccc1OCc1nc2ccccc2s1 | -1 | -1 | · | 5 | -4 | -9 | ·
O=c1c2c3nc4ccccc4nc3n(Cc3ccccc3)c2ncn1Cc1ccco1 | -8 | 48* | 8 | 46* | 30 | 7 | ·
COC(=O)c1cc(C(C)c2c[nH]c3ccccc23)n2ccccc12 (configuration not stated) | · | -4 | · | -6 | · | · | ·
O=C(NCCN1CCN(c2ccccc2F)CC1)c1cccn2c(=O)c3ccccc3nc12 | 2 | -2 | -9 | 6 | 43* | -12 | ·
c1cncc(-c2nnc(-c3cccs3)o2)c1 | -12 | 3 | -1 | 1 | 52* | -5 | ·
CCN(CC)C(=O)CC[C@H]1CC[C@]2(CCCN(C(=O)C3CCCC3)C2)O1 | · | -5 | · | 0 | · | · | ·
SMILES | NOD2 RIPK2 PPI | NPR2 activator | TLR4 MyD88 comp | GC-A act | Neddylation inh | TLR9-MyD88 inh | Neddyl inh conf
COc1ccc(OC)c(C2C(C#N)=C(N)Oc3cc(N)ccc32)c1 (configuration not stated) | 7 | -1 | 4 | 5 | 19 | 4 | ·
O=C1C(=O)N(Cc2ccc(-c3ccccc3)cc2)c2ccc(OC(F)(F)F)cc21 | · | -18 | · | -22 | · | · | ·
Cc1c(C(=O)N/N=C/c2ccc(O)c(Br)c2)sc(N)c1C#N | 0 | 0 | -7 | 5 | 42* | -1 | ·
Cc1ccc(NS(=O)(=O)c2cccc(C(=O)N/N=C/c3ccc4c(c3)OCCO4)c2)c(C)c1 | -5 | 1 | 2 | 0 | 49* | -2 | i
CSc1ccc(-c2cnc(N3CCC(C(N)=O)CC3)s2)cc1 | · | -6 | · | 5 | · | · | ·
CCOC(=O)c1cc(NCc2cccs2)ccc1N1CCOCC1 | -2 | -2 | 6 | -5 | 46* | -8 | i
CCN(CC)CCCNC(=O)c1cc2c(=O)n(C)c3ccccc3c2n1C | -2 | 0 | -3 | 3 | 41* | -2 | i
COc1ccc(C2C(C#N)=C(N)Oc3cc(O)ccc32)cc1Cl (configuration not stated) | 0 | 2 | · | 37 | 48* | 1 | i
CCN(CC)CCN(Cc1cc2cc3c(cc2[nH]c1=O)OCO3)C(=S)NCc1ccco1 | -11 | 1 | -5 | 2 | 24 | 6 | ·
CC1C(=O)N(Cc2cn(CCC3OCCCO3)nn2)CCS(=O)(=O)N1Cc1ccc(-c2ccc(Cl)cc2)cc1 (configuration not stated) | -5 | -4 | · | 50* | -6 | 5 | ·
O=C(N/N=C/c1c[nH]c2ccccc12)c1cc(Cl)ccc1O | 0 | -3 | · | 3 | 50* | 0 | i
COC(=O)C1CCCCN1C(=O)c1cc(COc2cccc3cnccc23)on1 (configuration not stated) | -2 | 2 | · | 3 | 47* | -8 | ·
O=C(O)c1ccc(N2CCCCCC2)c(N2C(=O)c3ccccc3C2=O)c1 | 2 | 0 | -16 | -9 | 2 | -1 | ·
COc1ccc(Oc2nc(C)cc(C)c2C#N)cc1 | -4 | 1 | 9 | 0 | 0 | -1 | ·
O=C(NCCc1ccc(Cl)cc1)C1=CC=CN2CCS(=O)(=O)N=C12 | -3 | -1 | · | 1 | 46* | -10 | +
CCC1CCCCN1CCCNC(=O)c1cc2c(=O)[nH]c3ccccc3c2n1C (configuration not stated) | -9 | 1 | 6 | 3 | 40* | -4 | i
COc1ccc(C2=CCN(C)C(=O)N2c2ccc([N+](=O)[O-])cc2)cc1 | · | -1 | · | -1 | · | · | ·
C[C@@H]1CN([C@H](C)CO)C(=O)CCCn2nncc2CO[C@H]1CN(C)Cc1cccc(C(F)(F)F)c1 | -12 | 4 | · | -2 | 0 | -4 | ·
